For nine molecules, z-score and composite z-score results are on record in PubChem BioAssay.

Assay [1] in a line: E. coli DRC41 culture turbidity changes, primary screen, E. coli filamentation inducer project, strain DRC41, OD650, 48 h (AID 1152).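 Also: E. coli MC1000 strain DRC41 lacking acrAB efflux pump and sulA.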 Particulars: E. coli DRC41 (acrAB sulA), higher = more signal, called active from +8 up or from −8 down.
Assay [2] can be described thus: small-molecule binders of probe aLefty1, primary screen, biochemical, small-molecule microarray, 635/667 nm fluorescence (AID 1153).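 Also: score merges spot fluorescence with signal-to-noise ratio from the scanned slide images.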 Particulars: higher = more signal.
The nature of assay [3]: PSAC antagonists in infected red cells, primary screen, cell-based, P. falciparum Indochina, OD700, 1 h (AID 1154). Particulars: P. falciparum Indochina infected RBC osmotic lysis, higher = more signal, called active from +8 up or from −8 down.
A short description of assay [4]: PSAC antagonists in infected red cells, primary screen, cell-based, P. falciparum Indochina, OD700, 2 h (AID 1155).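 Also: lysis reports solute entry through the parasite surface anion channel PSAC; channel blockers reduce lysis of infected cells.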 Particulars: P. falciparum Indochina infected erythrocytes, osmotic lysis OD700; higher = more signal, called active from +8 up or from −8 down.
Assay [5] in a line: osmotic lysis modulators in infected erythrocytes, primary screen, PSAC antagonist project, cell-based, P. falciparum Indochina, OD700, 3 h (AID 1156). Particulars: higher = more signal, called active from +8 up or from −8 down.
Assay [6] in a line: PSAC antagonists in infected red cells, primary screen, cell-based, P. falciparum Indochina, OD700, 18 h (AID 1157). Particulars: P. falciparum Indochina infected erythrocytes, osmotic lysis OD700, 18 h; higher = more signal, called active from +8 up or from −8 down.
Assay [7] can be described thus: modulators of S6 phosphorylation in cells, primary screen, cell-based, A549, cytoblot, luminescence, serum-stimulated (AID 1158).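 Also: serum-stimulated A549 lung adenocarcinoma cells; signal is phosphorylated S6 detected by cytoblot immunostaining with HRP secondary.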 Particulars: A549 phospho-S6 cytoblot, 5 h, higher = more signal.
In assay [8] the target is NADPH oxidase 2 (Homo sapiens) (UniProt P04839). Put plainly: NOX2-dependent H2O2 signal modulators, primary screen, NOX inhibitor project, cell-based, HEK293-NOX2, PMA-stimulated, Amplex Red fluorescence (AID 1159). Also: test concentration not given here. Particulars: 45 min, higher = more signal, called active from +8 up or from −8 down.
Assay [9] deals with NADPH oxidase 4 (Homo sapiens) (UniProt Q9NPH5). Put plainly: NOX4-dependent H2O2 signal modulators, primary screen, NOX inhibitor project, cell-based, HEK293-NOX4, tetracycline-induced, Amplex Red fluorescence (AID 1160). Particulars: 45 min, higher = more signal, called active from +8 up or from −8 down.
Assay [10] addresses NADPH oxidase 5 (Homo sapiens) (UniProt Q96PH1). Put plainly: NOX5-dependent H2O2 signal modulators, primary screen, NOX inhibitor project, cell-based, HEK293-NOX5, Amplex Red fluorescence (AID 1161). Particulars: HEK293-NOX5, ionomycin, 45 min, higher = more signal.
The nature of assay [11]: A549 cell viability effects, profiling panel, calcein-AM fluorescence, 48 h, basal (AID 1162). Also: test concentration not given here. Particulars: higher = more signal.
A short description of assay [12]: adipocyte viability effects, profiling panel, cell-based, 3T3-L1 adipocytes, calcein-AM fluorescence, 48 h, basal (AID 1163). Also: test concentration not given here. Particulars: 3T3-L1 adipocytes viability, higher = more signal.
Assay [13] in a line: HepG2 cell viability effects, profiling panel, calcein-AM fluorescence, 48 h, basal (AID 1164). Also: test concentration not given here. Particulars: higher = more signal.
Assay [14] in a line: MM1S cell viability effects, profiling panel, calcein-AM fluorescence, 48 h, basal (AID 1165).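 Also: viability of MM1S multiple myeloma cells under basal unstimulated conditions; test concentration not given here.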 Particulars: higher = more signal.
Assay [15] can be described thus: basal RPMI8226 viability, no added stimulus, profiling panel, cell-based, calcein-AM fluorescence, 48 h, PK04 Diversity Set (AID 1166).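 Also: cells grown under basal conditions without added stimulus; test concentration not given here.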 Particulars: RPMI8226 myeloma viability, higher = more signal.
Assay [16] is described as follows: basal HepG2 mitochondrial membrane potential changes, profiling panel, cell-based, JC-1 fluorescence, 24 h, 100 nL compound (AID 1167). Also: test concentration not given here. Particulars: higher = more signal.
Assay [17] can be described thus: basal 3T3-L1 adipocyte mitochondrial potential changes, profiling panel, cell-based, JC-1 fluorescence, 3T3-L1 adipocytes, 24 h, 100 nL compound (AID 1168). Also: test concentration not given here. Particulars: JC-1 mitochondrial fluorescence, higher = more signal, called active from +8 up or from −8 down.
Assay [18] can be described thus: basal RPMI8226 mitochondrial membrane potential changes, profiling panel, cell-based, JC-1 fluorescence, 24 h, 100 nL compound (AID 1169). Also: test concentration not given here. Particulars: RPMI8226 myeloma, JC-1 mitochondrial potential fluorescence, higher = more signal.
Assay [19] is described as follows: basal MM1S mitochondrial membrane potential changes, profiling panel, cell-based, JC-1 fluorescence, 24 h, 100 nL compound (AID 1170). Also: test concentration not given here. Particulars: higher = more signal.
The nature of assay [20]: A549 lung cancer cell viability effects, profiling panel, resazurin fluorescence, 24 h, PK04 Diversity Set (AID 1171). Also: test concentration not given here. Particulars: higher = more signal, called active from +8 up or from −8 down. (Alamar Blue is a resazurin reagent that responds to reducing activity.)

Each structure is given as a SMILES string. Active and inactive are the calls of the source.

Chain of NADPH oxidase 4 (Homo sapiens) (Q9NPH5 whole entry, looked up): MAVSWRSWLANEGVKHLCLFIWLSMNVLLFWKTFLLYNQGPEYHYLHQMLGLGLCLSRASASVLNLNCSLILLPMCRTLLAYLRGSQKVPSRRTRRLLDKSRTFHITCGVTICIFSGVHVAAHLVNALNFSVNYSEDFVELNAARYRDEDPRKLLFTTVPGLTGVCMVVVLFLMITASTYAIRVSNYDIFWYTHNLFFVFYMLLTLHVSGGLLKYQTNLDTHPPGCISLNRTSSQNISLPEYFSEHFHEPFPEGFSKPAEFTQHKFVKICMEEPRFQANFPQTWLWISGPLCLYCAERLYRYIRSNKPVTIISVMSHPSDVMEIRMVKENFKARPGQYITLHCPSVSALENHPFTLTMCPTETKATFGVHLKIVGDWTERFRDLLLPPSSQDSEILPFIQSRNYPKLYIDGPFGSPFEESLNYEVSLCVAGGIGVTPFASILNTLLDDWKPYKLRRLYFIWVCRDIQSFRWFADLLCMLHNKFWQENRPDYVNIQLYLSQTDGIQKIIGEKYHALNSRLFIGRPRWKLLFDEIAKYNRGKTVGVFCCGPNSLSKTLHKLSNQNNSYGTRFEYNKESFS
Chain of NADPH oxidase 5 (Homo sapiens) (Q96PH1 whole entry, looked up): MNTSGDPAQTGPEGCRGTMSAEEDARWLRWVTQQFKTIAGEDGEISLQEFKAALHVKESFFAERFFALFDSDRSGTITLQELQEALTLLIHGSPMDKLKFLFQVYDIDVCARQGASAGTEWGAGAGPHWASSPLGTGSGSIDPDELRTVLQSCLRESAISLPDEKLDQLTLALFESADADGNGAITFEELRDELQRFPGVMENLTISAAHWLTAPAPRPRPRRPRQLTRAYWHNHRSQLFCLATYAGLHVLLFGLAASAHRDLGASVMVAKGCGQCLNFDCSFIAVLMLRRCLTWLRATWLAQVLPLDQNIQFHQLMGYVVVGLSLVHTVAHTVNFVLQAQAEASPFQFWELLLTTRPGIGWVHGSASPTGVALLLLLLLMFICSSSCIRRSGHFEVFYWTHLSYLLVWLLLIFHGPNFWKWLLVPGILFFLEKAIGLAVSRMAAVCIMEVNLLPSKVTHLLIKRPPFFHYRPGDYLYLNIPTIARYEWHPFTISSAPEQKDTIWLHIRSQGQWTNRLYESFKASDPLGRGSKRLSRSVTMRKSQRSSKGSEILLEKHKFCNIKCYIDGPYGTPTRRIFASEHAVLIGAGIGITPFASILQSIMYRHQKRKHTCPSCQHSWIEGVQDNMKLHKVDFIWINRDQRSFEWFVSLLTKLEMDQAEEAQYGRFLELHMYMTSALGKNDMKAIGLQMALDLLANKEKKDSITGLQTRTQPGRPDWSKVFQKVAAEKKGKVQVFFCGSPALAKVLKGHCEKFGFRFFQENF
Chain of NADPH oxidase 2 (Homo sapiens) (P04839 whole entry, looked up): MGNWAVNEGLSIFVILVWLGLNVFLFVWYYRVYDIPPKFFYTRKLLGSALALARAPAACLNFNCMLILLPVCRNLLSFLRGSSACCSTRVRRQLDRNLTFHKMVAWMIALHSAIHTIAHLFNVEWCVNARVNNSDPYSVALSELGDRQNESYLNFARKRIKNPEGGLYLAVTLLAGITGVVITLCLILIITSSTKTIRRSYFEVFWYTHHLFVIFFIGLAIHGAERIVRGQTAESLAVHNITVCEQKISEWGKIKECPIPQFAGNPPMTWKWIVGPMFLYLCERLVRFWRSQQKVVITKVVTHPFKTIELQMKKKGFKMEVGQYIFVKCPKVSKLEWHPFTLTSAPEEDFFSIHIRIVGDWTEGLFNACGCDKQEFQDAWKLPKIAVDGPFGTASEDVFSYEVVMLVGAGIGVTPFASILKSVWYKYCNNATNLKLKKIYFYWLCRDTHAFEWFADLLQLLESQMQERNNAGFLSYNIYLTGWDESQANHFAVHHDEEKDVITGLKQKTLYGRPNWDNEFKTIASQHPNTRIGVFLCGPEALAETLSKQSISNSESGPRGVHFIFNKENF

`CN(C)C(=O)[C@]1(Cc2ccccc2CN=[N+]=[N-])N=C(c2ccc(OCCCO)cc2)O[C@@H]1c1ccccc1CN=[N+]=[N-]`: the z-score is -0.214 (inactive) in assay [1]; 26.8 (active) in assay [3]; 13.4 (active) in assay [4]; 2.66 (inactive) in assay [5]; -0.0196 (inactive) in [6]; 1.18 in [7]. The z-score was -3.36 (inactive) in assay [8]; -1.6 (inactive) in assay [9]; -1.78 in [10]; -0.999 in assay [11]; 1.59 in [12]; 0.309 in [13]. For the same molecule, the z-score in assay [14] is -2.26; in assay [15], -4.24; in assay [16] it was 0.644; in [17], -0.735 (inactive); in assay [18] it was -1.13; in [19], -0.0198. Further, the z-score in [20] was 0.113 (inactive). The molecule also came in with a composite z-score in assay [2] of 0.425.

`COc1ccc(COC2OC[C@]3(C)[C@H]4C5=C(CN3C(=O)OC(C)(C)C)[C@H](C)C(CO)C(CO)C5CC[C@@H]24)cc1` (stereo not given in full): the z-score in assay [1] was -2.31 (inactive); in assay [3], 1.81 (inactive); in assay [4], 0.0544 (inactive); in assay [5], 1.95 (inactive); in assay [6], 0.741 (inactive); in [7] it was -0.139. The z-score in [8] is -0.543 (inactive); in assay [9] it was -3.44 (inactive); in assay [10], -3.88; in assay [11], -0.963; in assay [12] it was 0.627; in [13], -0.0917. Besides, the z-score is 0.0355 in assay [14]; -1.17 in assay [15]; 1.24 in [16]; -0.685 (inactive) in assay [17]; 0.429 in [18]; 0.0993 in assay [19]. The z-score in assay [20] was -1.34 (inactive). In assay [2], the composite z-score was determined as 0.638.

For `COc1ccc([C@H]2OC[C@@H]3CC4(CC=CC4)C(=O)N32)cc1`, the z-score was -0.56 (inactive) in [1]; 0.486 (inactive) in assay [3]; 0.477 (inactive) in assay [4]; -0.51 (inactive) in assay [5]; 0.136 (inactive) in assay [6]; -0.516 in assay [7]. Moreover, the z-score was 0.777 (inactive) in [8]; 0.674 (inactive) in assay [9]; 0.291 in [10]; 0.262 in assay [11]; -0.238 in assay [12]; -0.0409 in assay [13]. Moreover, the z-score is -0.58 in [14]; 0.055 in assay [15]; -0.301 in [16]; 0.197 (inactive) in assay [17]; -0.54 in assay [18]; 0.17 in [19]. Moreover, the z-score in [20] is -0.312 (inactive). This molecule also yielded a composite z-score in assay [2] of 0.0406.

Regarding `COc1ccc(CCN2C(=O)[C@@]3(c4ccc([N+](=O)[O-])cc4)CC(=O)N(C4CCCCC4)[C@@H]3c3ccc(CO)cc32)cc1`, the z-score in assay [1] is -0.183 (inactive); in assay [3] it was -0.715 (inactive); in [4] it was -0.0259 (inactive); in [5], -0.979 (inactive); in assay [6], -0.138 (inactive); in assay [7] it was -0.423. In addition, the z-score in [8] is -1.47 (inactive); in [9] it was -0.763 (inactive); in assay [10], -0.0167; in assay [11], 0.315; in assay [12], -1.26; in [13], -0.331. Further, the z-score in assay [14] was 0.199; in assay [15] it was 0.306; in assay [16], -1.65; in [17] it was -0.937 (inactive); in assay [18] it was -0.694; in assay [19], -0.838. Also, in assay [20], the z-score was -0.113 (inactive). This molecule also registered a composite z-score in [2] of 0.131.

On to `CCOC(=O)C=Cc1cc([N+](=O)[O-])ccc1O`, for which the z-score was -1.72 (inactive) in [1]; 26 (active) in [3]; 11.8 (active) in [4]; 2.13 (inactive) in assay [5]; -0.816 (inactive) in [6]; 2.41 in assay [7]. Also, the z-score in assay [8] is -4.11 (inactive); in assay [9] it was -2.98 (inactive); in assay [10] it was -3.76; in assay [11], -0.563; in [12] it was 1.39; in assay [13], -1.27. Besides, the z-score in assay [14] is 0.112; in assay [15], -2.29; in assay [16] it was -1.91; in [17], 0.428 (inactive); in [18] it was -0.403; in [19], -0.889. The z-score in assay [20] is 0.384 (inactive). For the same molecule, in [2], the composite z-score was -0.104.

Take `COc1ccc(CCNC(=O)[C@@]2(Sc3ccc(C)cc3)CC(=O)N(C3CCCCC3)[C@@H]2c2ccc(CO)cc2I)cc1`: the z-score in assay [1] was -0.0948 (inactive); in [3], 2.91 (inactive); in assay [4] it was 0.547 (inactive); in assay [5], -0.325 (inactive); in assay [6] it was 0.252 (inactive); in assay [7], -0.012. The z-score is 0.573 (inactive) in assay [8]; 0.672 (inactive) in assay [9]; 2.1 in assay [10]; 1.06 in [11]; -0.475 in assay [12]; -0.242 in [13]. Also, the z-score is -2.14 in assay [14]; -2.93 in [15]; -0.836 in [16]; -0.792 (inactive) in assay [17]; -0.632 in assay [18]; -1.33 in assay [19]. For the same molecule, the z-score in assay [20] is 1.11 (inactive). In [2], this molecule yielded a composite z-score of 0.0889.

In the case of `CC(C)C[C@@H]1NC(=O)[C@@H]2C[C@H](C(=O)NCCCCCN)[C@H](c3cccc(OCCO)c3)N2C1=O`, the z-score in assay [1] was 1.28 (inactive); in assay [3], 3.07 (inactive); in assay [4], -0.74 (inactive); in assay [5], 1.1 (inactive); in assay [6], -2 (inactive); in assay [7], 0.836. Also, the z-score in [8] is 1.22 (inactive); in assay [9], 0.74 (inactive); in [10], 1.43; in assay [11], 0.938; in assay [12], 0.624; in assay [13] it was 1.89. In addition, the z-score in assay [14] was 0.767; in [15], 1.26; in [16], 1.75; in [17] it was 0.00134 (inactive); in assay [18], -0.71; in [19], -0.495. The z-score in assay [20] was -0.217 (inactive). The molecule also came in with a composite z-score in assay [2] of 0.427.

Regarding `CCCC#C[Si](O[C@H](CC)c1cn([C@H](CO)Cc2ccccc2)nn1)(C(C)C)C(C)C`, the z-score is 1.12 (inactive) in [1]; 0.442 (inactive) in [3]; 0.479 (inactive) in assay [4]; -1.31 (inactive) in [5]; 0.752 (inactive) in assay [6]; -0.675 in [7]. The z-score is 0.819 (inactive) in [8]; 0.272 (inactive) in assay [9]; 0.493 in assay [10]; 0.0096 in assay [11]; -0.263 in [12]; 0.0341 in assay [13]. Also, the z-score in assay [14] was -1.21; in assay [15], 0.0028; in assay [16], -0.371; in assay [17] it was 0.406 (inactive); in assay [18], 0.78; in [19], -0.752. Besides, in [20], the z-score was 0.401 (inactive). In addition, the composite z-score in assay [2] amounted to 0.145.

Consider `CC(=O)N1Cc2ccccc2C[C@@]2(COC(c3ccc(OCCCO)cc3)=N2)C1=O`, for which the z-score in assay [1] was 2.48 (inactive); in assay [3] it was 28.1 (active); in [4] it was 13.4 (active); in [5], 2.79 (inactive); in assay [6], 1.7 (inactive); in assay [7], 2.28. The z-score is -1 (inactive) in assay [8]; 1.74 (inactive) in [9]; -1.24 in assay [10]; 1.23 in [11]; 1.93 in assay [12]; 2.01 in assay [13]. In addition, the z-score in assay [14] is -2; in assay [15], 0.151; in [16], 0.933; in assay [17], 1.59 (inactive); in [18] it was -0.894; in assay [19], -0.394. Besides, the z-score in assay [20] was 0.89 (inactive). Besides, the composite z-score in assay [2] turned out to be 0.611.
